From the supplement of paper PMC8728848 come the findings set out here.

What all share (assay): glycan array binding signal (z-score within array); higher = stronger binding
Common to all, as to details: glycan notation: IUPAC condensed, linker removed

Assay [1] deals with Fuc(a1-2)[GalNAc(a1-3)]Gal(b1-4)Glc. In short, it runs like this: (§1)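 Glycan array binding is given as a within-array Z-score, which can be read as non-binding when negative. The arrays, 3228 of them, came from the Consortium for Functional Glycomics database and were retained only where the protein sequence was available. Z-scores were averaged across arrays of the same protein sequence at different concentrations or buffers and across linkers.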

The target in assay [2] is Fuc(a1-2)[GalNAc(a1-3)]Gal(b1-4)[Fuc(a1-3)]GlcNAc. In short, it runs like this:
as §1

The target of another assay is Gal(a1-4)Gal(b1-4)Glc. In short, it runs like this: as §1
A further assay concerns the target Gal(b1-3)Gal. In short, it runs like this: as §1
Another assay addresses Gal(b1-4)GlcNAc. In short, it runs like this: as §1
Assay [3] concerns the target Gal(b1-4)GlcNAc(b1-2)Man(a1-3)[Gal(b1-4)GlcNAc(b1-2)Man(a1-6)]Man(b1-4)GlcNAc(b1-4)GlcNAc. In short, it runs like this:
as §1

Another assay deals with GalNAc(a1-3)Gal. In short, it runs like this:
as §1

For another assay, the target named is GalNAc(b1-4)GlcNAc. In short, it runs like this:
as §1

Assay [4] concerns the target GlcNAc(b1-2)Man(a1-3)[GlcNAc(b1-2)Man(a1-6)]Man(b1-4)GlcNAc(b1-4)GlcNAc. In short, it runs like this: as §1
A further assay deals with GlcNAc(b1-3)Gal. In short, it runs like this: as §1
Assay [5] concerns the target GlcNAc(b1-6)Gal(b1-4)GlcNAc. In short, it runs like this:
as §1

In assay [6] the target is Man(a1-2)Man(a1-2)Man(a1-6)[Man(a1-3)]Man. In short, it runs like this:
as §1

Assay [7] addresses Man(a1-2)Man(a1-3)[Man(a1-2)Man(a1-6)]Man. In short, it runs like this: as §1
Assay [8] deals with Man(a1-3)[Man(a1-6)]Man(a1-6)[Man(a1-3)]Man(b1-4)GlcNAc(b1-4)GlcNAc. In short, it runs like this:
as §1

In assay [9] the target is Neu5Ac(a2-3)Gal(b1-3)[Neu5Ac(a2-3)Gal(b1-4)]GlcNAc. In short, it runs like this:
as §1

The target in a further assay is Neu5Ac(a2-3)Gal(b1-4)Glc. In short, it runs like this: as §1
The target of the next assay is Neu5Ac(a2-6)Gal(b1-4)Glc. In short, it runs like this: as §1
Assay [10] has as its target Neu5Ac(a2-8)Neu5Ac(a2-8)Neu5Ac(a2-8)Neu5Ac(a2-3)[GalNAc(b1-4)]Gal(b1-4)Glc. In short, it runs like this: as §1
Assay [11] deals with Fuc(a1-2)[GalNAc(a1-3)]Gal(b1-4)GlcNAc. In short, it runs like this:
as §1

The target in the next assay is Gal(a1-3)Gal(b1-4)Glc. In short, it runs like this:
as §1

Assay [12] concerns the target Gal(a1-3)Gal(b1-4)[Fuc(a1-3)]GlcNAc. In short, it runs like this: as §1
In assay [13] the target is Gal(b1-3)[Fuc(a1-4)]GlcNAc. In short, it runs like this: as §1
A further assay addresses Gal(b1-4)Glc6S. In short, it runs like this: as §1
The target of the next assay is Glc(b1-4)Glc. In short, it runs like this: as §1
Assay [14] addresses GlcNAc(a1-6)Gal(b1-4)GlcNAc. In short, it runs like this: as §1
The next assay has as its target GlcNAc(b1-3)Gal(b1-4)Glc. In short, it runs like this: as §1
Assay [15] deals with GlcNAc(b1-3)Gal(b1-4)GlcNAc. In short, it runs like this:
as §1

The target of assay [16] is Man(a1-2)Man(a1-3)[Man(a1-2)Man(a1-6)]Man(a1-6)[Man(a1-2)Man(a1-2)Man(a1-3)]Man. In short, it runs like this: as §1
Assay [17] addresses Neu5Ac(a2-3)Gal(b1-3)[Fuc(a1-4)]GlcNAc(b1-3)Gal(b1-4)[Fuc(a1-3)]GlcNAc. In short, it runs like this:
as §1

Assay [18] concerns the target Neu5Ac(a2-3)Gal(b1-3)[Neu5Ac(a2-6)]GalNAc. In short, it runs like this:
as §1

For assay [19], the target named is Neu5Ac(a2-3)Gal(b1-4)GlcNAc(b1-2)Man(a1-3)[Neu5Ac(a2-6)Gal(b1-4)GlcNAc(b1-2)Man(a1-6)]Man(b1-4)GlcNAc(b1-4)GlcNAc. In short, it runs like this:
as §1

The target in assay [20] is Neu5Ac(a2-3)Gal(b1-4)GlcNAc(b1-3)Gal(b1-3)GlcNAc. In short, it runs like this: as §1
Assay [21] concerns the target Neu5Ac(a2-3)[GalNAc(b1-4)]Gal(b1-4)Glc. In short, it runs like this: as §1
The target in the next assay is Neu5Ac(a2-6)Gal. In short, it runs like this: as §1
The next assay concerns the target Neu5Ac(a2-8)Neu5Ac. In short, it runs like this: as §1
For assay [22], the target named is Neu5Ac(a2-8)Neu5Ac(a2-8)Neu5Ac(a2-3)[GalNAc(b1-4)]Gal(b1-4)Glc. In short, it runs like this: as §1
In assay [23] the target is Neu5Ac(b2-6)Gal(b1-4)GlcNAc. In short, it runs like this: as §1

Many of the other results were omitted from the sample, so the strongest signals are more common in it than they were.

B1: PMA (Polygonatum multiflorum) (protein)
chain: LLTTTLFVFISSTRSLASTNVLYSDVGNAILNAKESLIYGDYRLDMQSDCNLVLYNKAAPYWASGTRWSWGGNCHLNLQSNGELVMYAYLGRTRIAIWRSGIISATGSYALVLKYDGALHVHGPSLWSTNATGPTTPTTASWSIDSTLWSGDVATIGPTIANGDYKLELLDTCNLTLSNTKTGQVLWYTNTTDWVHDCYVNIEGNGELKIKYLGGATLWSNKVGAGYTNNYVLGLRPDGKLDTYNAPIWSPTIGPGVHVAPAVYNASSNAVAAEGNGEKIAMVTGRAKNST
Take B1: the “glycan array binding signal (z-score)” value in assay [1] was -0.249; in assay [2], -0.236; in the assay with Gal(a1-4)Gal(b1-4)Glc, -0.244; in the assay with Gal(b1-3)Gal, -0.195; in the assay with Gal(b1-4)GlcNAc it was -0.068; in [3], 7.37. Moreover, the “glycan array binding signal (z-score)” value with GalNAc(a1-3)Gal is -0.253; in the assay with GalNAc(b1-4)GlcNAc it was -0.246; in [4], 5.03; with GlcNAc(b1-3)Gal, -0.263; in assay [5], -0.255; in assay [6] it was 5.65. Moreover, the “glycan array binding signal (z-score)” value in [7] is 4.98; in [8] it was 2.16; in assay [9], -0.191; with Neu5Ac(a2-3)Gal(b1-4)Glc, -0.233; in the assay with Neu5Ac(a2-6)Gal(b1-4)Glc it was -0.255; in [10] it was -0.245.

B2: Ficolin A (Rattus norvegicus), Q9WTS8 (protein)
chain: MWWPMLWAFPVLLCLCSSQALGQESGACPDVKIVGLGAQDKVAVIQSCPSFPGPPGPKGEPGSPAGRGERGLQGSPGKMGPPGSKGEPGTMGPPGVKGEKGERGTASPLGQKELGDALCRRGPRSCKDLLTRGIFLTGWYTIYLPDCRPLTVLCDMDVDGGGWTVFQRRVDGSINFYRDWDSYKRGFGNLGTEFWLGNDYLHLLTANGNQELRVDLREFQGQTSFAKYSSFQVSGEQEKYKLTLGQFLEGTAGDSLTKHNNMAFSTHDQDNDTNGGKNCAALFHGAWWYHDCHQSNLNGRYLPGSHESYADGINWLSGRGHRYSYKVAEMKIRAS
Consider B2, for which the “glycan array binding signal (z-score)” value in [11] is -0.02; with Gal(a1-3)Gal(b1-4)Glc, -0.071; in assay [12] it was -0.105; in [13] it was -0.069; with Gal(b1-4)Glc6S it was -0.092; with Glc(b1-4)Glc, -0.11. For the same molecule, the “glycan array binding signal (z-score)” value in [14] was 17.3; in assay [4], -0.048; with GlcNAc(b1-3)Gal(b1-4)Glc, -0.056; in assay [15] it was -0.094; in assay [16], -0.092; in [17] it was -0.064. Further, the “glycan array binding signal (z-score)” value is 0.325 in [18]; -0.027 in assay [19]; -0.098 in assay [20]; 0.265 in [21]; -0.042 with Neu5Ac(a2-6)Gal; 0.58 with Neu5Ac(a2-8)Neu5Ac. The “glycan array binding signal (z-score)” value in [22] was -0.047; in assay [23] it was 1.16.
